Screening data deposited in PubChem by National Center for Advancing Translational Sciences (NCATS).
Cycloheximide cs: affects cycloheximide protein synthesis inhibition readout, counter-screen. cell reporter, cycloheximide protein synthesis inhibition counterscreen. max response, %. 300,000 tested, 12% active. AID 2314; in the data active = max response mostly above about 13%, no sharp cut-off; inactive = mostly below about 14%; note: read at 38.3 µM for the half of the compounds with a filed dose; 0% is about no effect
Sm TGR block: S. mansoni TGR enzyme inhibition; AID 485364; purified TGR, DTNB reduction, TNB absorbance 405 nm; 360,000 tested, 3% active; Q962Y6; Potency, µM (highest dose often 114 µM), without a hit: at the top dose activity change, negative = inhibition, most hits filed as inhibitors; active = well fitted inhibition curve with a large enough effect; inconclusive = small, poorly fitted or top-dose-only effect; inactive = no such curve, though single readings can be large or run the other way; note: potency is the fitted concentration of half-maximal effect; % is set by controls: 0 for no effect and ±100 for the full control effect; nearly all actives have a fitted effect of over 60% in size
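Kinetic colorimetric format: TGR-catalysed, NADPH-driven DTNB reduction monitored via TNB absorbance. Enzyme dispensed at 20 nM; compound exposure 15 min at room temperature before reaction start.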
FMDV inh: foot and mouth disease virus antiviral activity | 410,000 tested, 1.2% active | FMDV antiviral cell-based qHTS | Potency, µM (top dose mostly 57.9 µM), for inactives: at the top dose activity change, negative = inhibition, usual class: inhibitors; calls by dose curve; tested in HEK293T cells; note: read-out not given here; potency is the fitted concentration of half-maximal effect; % is set by controls: 0 for no effect and ±100 for the full control effect; nearly all actives have a fitted effect of over 45% in size
Shiga toxin inh: blocks Shiga toxin action in Vero cells | inhibition, % at 38.7 µM | 290,000 tested, 9.2% active | AID 2315 | Vero cells, Shiga toxin protein synthesis inhibition reporter; in the data active = inhibition mostly above about 28%, no sharp cut-off; inactive = mostly below about 43%; note: 0% is about no effect
Active calls of the source: *; ? = inconclusive; / = no result given. This is a sample that favours compounds with a hit; in the whole collection about 12% have one here.

SMILES	Cycloheximide cs	Sm TGR block	FMDV inh	Shiga toxin inh
COc1ccccc1OCCn1c(C(C)Oc2ccccc2)nc2ccccc21 (configuration not stated)	/	3%	-18%	/
Cc1[nH]c2ccccc2c1C(C[N+](=O)[O-])c1ccco1 (configuration not stated)	-4	22µM*	-27%	12
O=C(c1cc(-c2ccccc2Cl)on1)N1CCCC1	14*	-10%	-20%	33
O=C(NNc1nc2ccccc2s1)Nc1ccccc1	37*	2%	37%	29*
CC(C)NC(=O)/C(=N\O)c1ccccc1	-3	11%	24%	-10
COc1ccc(/C=N\NC(=O)c2ccccc2)cc1COc1ccccc1	25*	0%	-8%	45*
CCC(=O)c1cc(F)c(N2CCN(CC)CC2)cc1C	19	0%	23%	-13
COc1ccc(/C=C(/CC(=O)NCc2ccc(Cl)cc2)c2nc3ccccc3s2)cc1	19*	3%	12%	19
CN(c1ccccc1)S(=O)(=O)c1ccc(C(=O)NCc2ccco2)cc1	/	-8%	-26%	/
C=CCOc1c(Br)cc(CNc2ccc(NC(=O)CCC)cc2)cc1OCC	3	-15%	?	12
Cc1cccc(N2CCN(C(=O)C3CCCN(S(=O)(=O)c4cccc5nsnc45)C3)CC2)c1C (configuration not stated)	/	0%	0%	/
Cc1oc2c(c1C(=O)NCc1ccccc1F)C1=NCCN1C=N2	/	0%	-8%	/
COc1cccc(NC(=O)[C@H](Cc2ccccc2)NC(=O)[C@@H]2Cc3ccccc3CN2)c1	26*	1%	15%	41
COc1ccc(N2CCN(C(=O)c3ccc4c(c3)NC(=O)C(CSCc3ccc(C)cc3)N4)CC2)cc1 (configuration not stated)	-4	?	/	-6
NS(=O)(=O)c1cccc(NC(=O)c2cccc(S(=O)(=O)N3CCCCCC3)c2)c1	/	/	-16%	/
CCCCCCC[N+](CC)(CC)CCCCc1ccc(Cl)cc1	/	-1%	18µM*	/
CC1CCCN(CCCOc2ccc(Br)cc2Cl)C1 (configuration not stated)	22*	16%	15%	41*
COc1ccc(-c2nnc(NC(=O)C(C)C)s2)c(OC)c1	21*	94%	33%	52
CSc1nc2ccc(NC(=O)C3CCCO3)cc2s1 (configuration not stated)	40*	-1%	34%	112*
COc1cccc(-c2cc3c(-n4cccc4)ncnc3o2)c1	12	8%	-3%	43*
O=C(Nc1ccc(NC(=O)c2cccs2)cn1)c1ccccc1	60*	5%	53%	87*
O=C(CSc1nnc(C2COc3ccccc3O2)o1)N1CCCCC1 (configuration not stated)	-2	4%	?	32
CC(C)(C)C(=O)Cn1ncc(NC2CC2)c(Br)c1=O	13*	5%	20%	14
O=C1CCCc2nc3c(cc21)C(O)Oc1ccccc1-3 (configuration not stated)	8	4%	-20%	18
O=C(O)CN1C(=O)/C(=C\c2cc(Br)ccc2OCc2ccc([N+](=O)[O-])cc2)SC1=S	2	?	-3%	-5
SMILES	Cycloheximide cs	Sm TGR block	FMDV inh	Shiga toxin inh
Cc1oc(-c2ccccc2)nc1CSc1nnc(C)n2c1cc1sccc12	/	-3%	-4%	/
COc1ccc(-c2noc(-c3ccc(NCCc4ccccc4)c([N+](=O)[O-])c3)n2)cc1OC	/	-8%	0%	/
O=C(Cn1nnc2ccccc21)NCc1ccccc1	60*	7%	-5%	64*
c1ccc(-c2noc(C3CCCCC3)n2)nc1	32*	-4%	11%	66*
O=C(Nc1ccc2ccccc2c1)c1ccc(Cl)cc1Cl	26*	11%	-28%	32*
COC(C(=O)N/N=C(\C)CC(=O)Nc1ccc(N(C)C)cc1)c1ccccc1 (configuration not stated)	-2	-20%	-11%	-8
CCOC(=O)c1sc(NC(=S)NC(=O)c2ccccc2)nc1C	42*	-25%	62%	165*
Cc1ncc2c(c1CNC(=O)CN1CCCC1)CCN(C(=O)c1ccc(F)cc1F)C2	/	/	1%	/
COc1ccc(OCC(=O)N2CCN(Cc3cc(=O)n4nc(-c5ccccc5C)sc4n3)CC2)cc1	/	-6%	?	/
Cn1cccc1C(=O)NCCc1ccc(Cl)cc1	46*	-22%	36%	125*
COc1ccc(CN2CCOc3ccc(CN4CCC(O)CC4)cc3C2)c(OC)c1OC	/	/	-6%	/
